PubChem BioAssay AID1159580 (chemical genetic matrix, 2015)
Several values for one entry are separate records, joined by “and”; a condition that tells them apart may be missing. Equal values may be shown once. The whole screen tested about 5,500 compounds, of which about 2,000 (36%) were called active. Roughly 18% stayed inconclusive and do not appear here. Rule as the data show it: active = normalized growth mostly below about 0.91 (no sharp cut-off); inconclusive = no clear call, values can overlap the other calls; inactive = mostly above about 0.92. Some of the results follow.

Experiment: chemical genetic growth profiling, strain panel (AID 1159580);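 also: tested at 20 µM; growth read once vehicle control cultures reached saturation at 30 °C; 1 = growth at the plate median or of vehicle wells; lower values mean less growth of the strain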
Details: S. cerevisiae deletion strains, growth OD
[1] = locus YAL013W, strain DEP1, hits give low values
[2] = locus YBR229C, strain ROT2, hits give low values
[3] = locus YCL061C, strain MRC1, hits give low values
[4] = locus YDL101C, strain DUN1, hits give low values
[5] = locus YDL134C, strain PPH21, hits give low values
[6] = locus YEL061C, strain CIN8, hits give low values
[7] = locus YGR078C, strain PAC10, hits give low values
[8] = locus YHR030C, strain SLT2, hits give low values
[9] = locus YJR043C, strain POL32, hits give low values
[10] = locus YKL190W, strain CNB1, hits give low values
[11] = locus YLR039C, strain RIC1, hits give low values
[12] = locus YLR262C, strain YPT6, hits give low values
[13] = locus YMR307W, strain GAS1, hits give low values
[14] = locus YNL153C, strain GIM3, hits give low values
[15] = locus YNL322C, strain KRE1, hits give low values

Measured: normalized growth

Cc1cc2c(cc1C)CSC(C)(c1ccc(F)cc1)SC2
inactive: [1] 0.994 | [2] 0.994 | [3] 0.993 | [4] 0.968 | [5] 0.997 | locus YDR150W, strain NUM1, hits give low values 0.903 | [6] 1.02 | [7] 0.979 | [8] 0.952 | locus YHR087W, strain rtc3, hits give low values 1.01 | [9] 0.982 | locus YJR075W, strain HOC1, hits give low values 0.978 | [10] 0.992 | [11] 0.953 | locus YLR058C, strain SHM2 (second series), hits give low values 1 | locus YLR085C, strain ARP6, hits give low values 1.03 | [12] 0.961 | locus YML094W, strain GIM5, hits give low values 1.01 | locus YMR219W, strain ESC1, hits give low values 1.01 | locus YMR263W, strain SAP30, hits give low values 0.947 | [13] 0.737 | [14] 0.986 | locus YNL298W, strain CLA4 (second series), hits give low values 0.975 | [15] 1 | locus YNR030W, strain Alg12, hits give low values 0.978 | locus YPL055C, strain LGE1, hits give low values 1 | locus YPL241C, strain CIN2, hits give low values 1.01 | locus YPR135W, strain CTF4, hits give low values 0.946

COc1ccccc1OCC(O)COC(N)=O (stereo unspecified)
inactive: [1] 0.997 | locus YAL021C, strain ccr4, hits give low values 0.991 | locus YAL026C, strain drs2, hits give low values 0.99 | locus YAL030W, strain snc1, hits give low values 0.996 | locus YBL061C, strain skt5, hits give low values 0.989 | locus YBR009C, strain hhf1, hits give low values 0.97 | locus YBR021W, strain FUR4, hits give low values 1.02 | locus YBR023C, strain chs3, hits give low values 0.966 | locus YBR171W, strain sec66, hits give low values 0.981 | [2] 1 | locus YBR231C, strain swc5, hits give low values 0.992 | locus YBR279W, strain paf1, hits give low values 0.976 | locus YCL011C, strain gbp2, hits give low values 0.979 | locus YCL016C, strain dcc1, hits give low values 0.962 | locus YCL029C, strain bik1, hits give low values 0.997 | [3] 0.973 | locus YCL069W, strain vba3, hits give low values 0.996 | locus YCR088W, strain abp1, hits give low values 0.985 | locus YDL005C, strain med2, hits give low values 0.987 | locus YDL035C, strain GPR1, hits give low values 1 | locus YDL040C, strain nat1, hits give low values 0.992 | locus YDL074C, strain BRE1, hits give low values 0.995 | [4] 0.997 | [5] 1.01 | locus YDL185W, strain tfp1, hits give low values 0.957 | locus YDL192W, strain arf1, hits give low values 0.977 | locus YDR001C, strain nth1, hits give low values 0.991 | locus YDR069C, strain doa4, hits give low values 0.996 | locus YDR101C, strain arx1, hits give low values 1.04 | locus YDR137W, strain rgp1, hits give low values 0.965 | locus YDR159W, strain sac3, hits give low values 1.01 | locus YDR162C, strain NBP2, hits give low values 1 | locus YDR195W, strain ref2 1.01 | locus YDR297W, strain sur2, hits give low values 0.996 | locus YDR318W, strain mcm21, hits give low values 0.993 | locus YDR334W, strain swr1, hits give low values 0.978 | locus YDR335W, strain msn5, hits give low values 0.993 | locus YDR388W, hits give low values 1 | locus YDR392W, strain spt3, hits give low values 0.918 | locus YDR502C, strain sam2, hits give low values 0.997 | locus YEL003W, strain gim4, hits give low values 1 | locus YEL037C, strain rad23, hits give low values 0.985 | locus YEL061C, strain CIN8 (second series), hits give low values 0.984 | [6] 0.98 | locus YER015W, strain faa2, hits give low values 0.974 | locus YER016W, strain bim1, hits give low values 1.02 | locus YER110C, hits give low values 0.983 | locus YER111C, strain swi4, hits give low values 0.981 | locus YER155C, strain BEM2 (second series), hits give low values 1 | locus YER155C, strain BEM2, hits give low values 0.993 | locus YER167W, strain BCK2, hits give low values 0.99 | locus YFR010W, strain ubp6, hits give low values 0.987 | locus YGL078C, strain dbp3, hits give low values 0.984 | locus YGL086W, strain mad1, hits give low values 1.02 | locus YGL167C, strain pmr1, hits give low values 0.983 | locus YGL173C, strain kem1, hits give low values 0.992 | locus YGL227W, strain vid30, hits give low values 0.988 | locus YGL240W, strain doc1, hits give low values 1.02 | locus YGL248W, strain PDE1, hits give low values 0.999 | locus YGL253W, strain hxk2, hits give low values 0.985 | [7] 1 | locus YGR135W, strain pre9, hits give low values 0.961 | locus YGR229C, strain SMI1, hits give low values 1 | locus YGR252W, strain gcn5, hits give low values 0.988 | locus YHR013C, strain ard1, hits give low values 0.952 | locus YHR027C, strain rpn1, hits give low values 1 | [8] 0.996 and 1.06 | locus YHR079C, strain IRE1 (second series), hits give low values 0.991 | locus YHR079C, strain IRE1, hits give low values 1.05 | locus YHR094C, strain hxt1, hits give low values 1 | locus YHR129C, strain ARP1, hits give low values 1 | locus YHR142W, strain chs7, hits give low values 0.965 | locus YHR200W, strain rpn10, hits give low values 0.985 | locus YIL066C, strain RNR3, hits give low values 1 | locus YIL073C, strain SPO22, hits give low values 0.94 | locus YIL125W, strain kgd1, hits give low values 0.999 | locus YIR030C, strain dcg1, hits give low values 0.985 | locus YJL092W, strain hpr5, hits give low values 0.984 | locus YJL095W, strain BCK1 (second series), hits give low values 0.991 | locus YJL095W, strain BCK1, hits give low values 0.991 and 1.03 | locus YJL115W, strain asf1, hits give low values 0.975 | locus YJL129C, strain trk1, hits give low values 0.972 | locus YJL134W, strain LCB3, hits give low values 0.99 | locus YJL154C, strain vps35, hits give low values 0.992 | locus YJL164C, strain tpk1, hits give low values 0.97 | locus YJL166W, strain qcr8, hits give low values 0.96 | locus YJL168C, strain set2, hits give low values 1 | locus YJL187C, strain SWE1 (second series), hits give low values 1 | locus YJL187C, strain SWE1, hits give low values 0.99 | [9] 1.02 | locus YJR066W, strain TOR1, hits give low values 0.984 | locus YKL009W, strain mrt4, hits give low values 0.973 | locus YKL068W, hits give low values 0.989 | locus YKL085W, strain MDH1 (second series), hits give low values 0.982 | locus YKL085W, strain MDH1, hits give low values 0.982 | locus YKL160W, strain elf1, hits give low values 0.965 | [10] 0.976 | locus YKR001C, strain vps1, hits give low values 1 | locus YKR026C, strain gcn3, hits give low values 0.992 | locus YKR091W, strain srl3, hits give low values 0.981 | locus YLL001W, strain dnm1, hits give low values 0.968 | locus YLL026W, hits give low values 0.995 | locus YLL041C, strain sdh2, hits give low values 0.998 | locus YLR027C, strain aat2, hits give low values 0.997 | [11] 0.941 | locus YLR058C, strain SHM2, hits give low values 0.999 | locus YLR102C, strain apc9, hits give low values 0.991 | locus YLR113W, strain HOG1, hits give low values 1.02 | locus YLR221C, strain rsa3, hits give low values 0.965 | locus YLR258W, strain gsy2, hits give low values 0.974 | locus YLR262C, strain YPT6 (second series), hits give low values 0.966 | [12] 0.985 | locus YLR268W, strain sec22, hits give low values 0.99 | locus YLR320W, strain mms22, hits give low values 0.964 | locus YLR330W, strain CHS5, hits give low values 0.991 | locus YLR342W, strain FKS1 (second series), hits give low values 1.01 | locus YLR342W, strain FKS1, hits give low values 0.981 | locus YLR357W, strain rsc2, hits give low values 0.963 | locus YLR370C, strain arc18, hits give low values 0.987 | locus YLR371W, strain rom2, hits give low values 1 | locus YLR384C, strain iki3, hits give low values 0.979 | locus YLR418C, strain cdc73, hits give low values 0.988 | locus YML016C, strain PPZ1, hits give low values 1 | locus YML032C, strain rad52, hits give low values 1 | locus YML120C, strain ndi1, hits give low values 0.958 | locus YML124C, strain tub3, hits give low values 0.988 | locus YMR058W, strain fet3, hits give low values 0.991 | locus YMR078C, strain ctf18, hits give low values 0.986 | locus YMR125W, strain sto1, hits give low values 0.971 | locus YMR129W, hits give low values 0.988 | locus YMR205C, strain PFK2, hits give low values 0.964 | locus YMR223W, strain ubp8, hits give low values 0.964 | locus YMR231W, strain pep5, hits give low values 0.983 | [13] 1.02 | locus YNL067W, strain RPL9B, hits give low values 0.986 | locus YNL071W, strain lat1, hits give low values 0.982 | locus YNL128W, strain TEP1, hits give low values 0.977 | [14] 1.01 | locus YNL183C, strain NPR1, hits give low values 0.976 | locus YNL209W, strain ssb2, hits give low values 0.984 | locus YNL233W, strain BNI4, hits give low values 0.995 | locus YNL248C, strain rpa49, hits give low values 0.985 | locus YNL250W, strain rad50, hits give low values 0.967 | locus YNL271C, strain bni1, hits give low values 0.977 | locus YNL298W, strain CLA4, hits give low values 0.99 | locus YNL307C, strain MCK1, hits give low values 0.999 | locus YNL322C, strain KRE1 (second series), hits give low values 0.987 | [15] 0.997 | locus YNR049C, strain mso1, hits give low values 0.99 | locus YNR052C, strain pop2, hits give low values 0.992 | locus YOL006C, strain TOP1, hits give low values 1.01 | locus YOL012C, strain htz1 0.742 | locus YOL147C, strain pex11, hits give low values 0.987 | locus YOR001W, strain rrp6, hits give low values 1.01 | locus YOR061W, strain CKA2, hits give low values 1 | locus YOR069W, strain VPS5, hits give low values 0.992 | locus YOR070C, strain gyp1, hits give low values 0.988 | locus YOR080W, strain dia2, hits give low values 0.987 | locus YOR083W, strain WHI5, hits give low values 0.954 | locus YOR106W, strain vam3, hits give low values 0.955 | locus YOR136W, strain idh2, hits give low values 0.989 | locus YOR144C, strain elg1, hits give low values 0.997 | locus YOR184W, strain ser1, hits give low values 0.989 | locus YOR231W, strain MKK1, hits give low values 1.04 | locus YOR265W, strain rbl2, hits give low values 0.992 | locus YOR270C, strain vph1, hits give low values 0.972 | locus YOR290C, strain snf2, hits give low values 0.886 | locus YOR316C, strain cot1, hits give low values 0.984 | locus YPL051W, strain arl3, hits give low values 1.01 | locus YPL078C, strain atp4, hits give low values 0.97 | locus YPL106C, strain sse1, hits give low values 0.978 | locus YPL240C, strain hsp82, hits give low values 0.996 | locus YPL256C, strain CLN2, hits give low values 1.06 | locus YPR119W, strain clb2, hits give low values 0.991 | locus YPR141C, strain kar3, hits give low values 0.966 | locus YPR163C, strain tif3, hits give low values 0.988 | locus YPR167C, strain met16, hits give low values 0.995 | strain wtn01, hits give low values 0.991
